Measured values as given in PubChem BioAssay (NCI).
Values joined by “and” are separate entries in the source; they are usually repeats but may differ in a detail not shown here. Identical values can stand only once. About 83,000 compounds went through this panel and 20% of them were active in at least one assay; those are over-represented in the sample as a whole.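 48-hour exposure, single concentration, 96-well plates; percent growth endpoint where 0 means no net growth. Active: below 10.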 Active and inactive are the calls of the source.

System: HL-60(TB) leukemia
Test: NCI-60 one-dose screen, 48 h (100 = growth as untreated, 0 = no growth, -100 = all killed)
Details: 10 µM unless noted

| Compound | growth |
| --- | --- |
| CNC(=S)Sc1ccc([N+](=O)[O-])cc1[N+](=O)[O-] | -14.6% (active) |
| O=C(CCc1nnc(CN(c2ccccc2)c2ccccc2)o1)c1nc2ccccc2[nH]1 | 84.1% (inactive) |
| Clc1ccc(/C=N\N2CCCCCC2)cc1 | 99.3% (inactive) and 77.3% (inactive) |
| Cn1nccc1Nc1nccc(-c2ccn([C@H](CO)c3ccc(Cl)c(F)c3)c(=O)c2)n1 | 57.1% (inactive) |
| Cc1cc(N(CCCNc2ccnc3cc(Cl)ccc23)Cc2ccco2)nc(N2CCOCC2)n1 | 45.5% (inactive) |
